# Out of some 2,300 compounds screened, about 790 (34%) were called active. The list shows a part of the results. Results with a measured potency or affinity are listed apart. Values without a mark were called inactive. How the calls were made is not given here.
# Assay: THP-1 cell cytotoxicity, dose response, cytotoxicity control for non-replicating M. tuberculosis project (AID 489025)
# Settings: THP-1 cell viability; series mostly up to 40 µM; viability: at the top concentration
row,SMILES,viability
1,CN(C(=O)COC(=O)c1ccc([N+](=O)[O-])cc1Cl)C1CCCCC1,113%
2,N#Cc1cc(N)ccc1-n1cccc1,92.9%
3,Cc1cc(C(=O)N/N=C/c2ccc(OC(=O)c3ccccc3Br)cc2)n[nH]1,109%
4,Cc1cc2ccccc2n1CCNC(=O)C(C)(C)C,95.9%
5,CC(C)OC(=O)C(C)Oc1ccc(C(=O)NCCc2ccccc2)cc1 (stereo unspecified),89.1%
6,O=C(CC1CCCCC1)NCc1ccccc1,110%
7,CC1CCN(C(=O)COC(=O)c2cc3ccccc3cc2O)CC1,112%
8,CCNC(=O)COC(=O)c1ccc(-c2nc3ccccc3s2)s1,111%
9,CCSc1ncc(/C=N/Nc2ccc(Cl)cc2)n1C,80.5%
10,Cc1ccc(NC(=O)COC(=O)C2=COCCO2)c([N+](=O)[O-])c1,114%
11,Cc1c(NC(=O)c2coc(=O)c(Br)c2)c(=O)n(-c2ccccc2)n1C,117%
12,CCOC(=O)C(=O)NC12CC3CC(CC(C3)C1)C2,101%
13,O=C(NCCC1CCCC1)c1cccs1,93.2%
14,C/C(=N\NC(=O)c1cccs1)c1ccc2c(c1)OCO2,88.5%
15,O=C(COC(=O)c1ccc(Br)o1)Nc1ncc([N+](=O)[O-])s1,95.2%
16,O=C(CCS(=O)(=O)Cc1ccccc1)Nc1ncc([N+](=O)[O-])s1,87.1%
17,CCC(=O)c1ccc(OCC(=O)OCC(=O)N2CCc3ccccc3C2)cc1,114%
18,O=C(OCC(=O)N1CCc2ccccc21)c1ccc([N+](=O)[O-])cc1,123%
19,COC(=O)COc1ccc2cc(-c3ccc(OC)cc3)c(=O)oc2c1,127%
20,Cc1cccc(NC(=O)c2n[nH]c([N+](=O)[O-])c2Br)c1C,104%
21,Cc1cccc(NCCC(=O)c2ccc([N+](=O)[O-])cc2)c1C,102%
22,O=C(Nc1ccc([N+](=O)[O-])cc1)c1ccc(Cn2cc([N+](=O)[O-])cn2)cc1,73.7%

row,SMILES,viability
1,COc1ccc(NC(=O)c2ccc(-c3ccc([N+](=O)[O-])cc3)o2)cc1OC,81.5%
2,O=C(NCc1ccc(Cl)cc1)c1n[nH]c([N+](=O)[O-])c1Cl,116%
3,Cc1ccc(CCC(=O)Nc2ccc(C)c(C)c2)o1,118%
4,O=C(NCc1ccc(F)cc1)c1ccc(Br)o1,123%
5,CCC1CCc2sc(C(=O)NCC3CCCO3)cc2C1 (stereo unspecified),75.8%
6,CN1CCN(c2c(F)cc3c(=O)c(C(=O)O)cn4c3c2SCC4)CC1,100%
7,Cc1cc(C=C2C(=O)N(C)C(=S)N(C)C2=O)c(C)n1-c1cccnc1,77%
8,Cc1cccc(NC(=O)COC(=O)CCc2c[nH]c3ccccc23)c1C,117%
9,CC(=O)c1ccc(-c2nnc(CCC(=O)N(C)Cc3cccc4cnccc34)o2)s1,89.4%
10,CN1C(=O)CC(Sc2ccccc2C(=O)O)C1=O (stereo unspecified),132%
11,O=C(COC(=O)c1ccc(Cl)s1)c1ccc[nH]1,101%
12,COC(=O)[C@H](CC(C)C)NC(=O)NCCC1=CCCCC1,120%
13,CCn1nnc(NC(=O)COc2ccc(C3CCCCC3)cc2)n1,82.2%
14,CC1CC(C)CN(C(=O)COC(=O)c2ccc([N+](=O)[O-])o2)C1 (stereo unspecified),93.8%
15,COc1ccccc1NC(=O)C(=O)/C=C(\O)c1ccccc1,82.8%
16,CCn1nnc(NC(=O)c2ccc(-c3ccc(Cl)cc3)o2)n1,98.2%
17,CC12CN3CC(C)(CN(C1)C3c1ccc([N+](=O)[O-])o1)C2 (stereo unspecified),109%
18,COc1ccccc1CCNC(=O)c1ccc(C)o1,87.9%
19,COc1ccc(OCCCC(=O)Nc2ccc(N3CCOCC3)cc2)cc1,116%
20,CCOC(=O)CCNC(=O)c1ccc2nc(C3CCCCC3)oc2c1,104%
21,Cc1[nH][nH]c(=O)c1C(c1ccc(-c2ccc(F)cc2)o1)c1c(C)[nH][nH]c1=O,96.8%
22,CC(C)(C)OC(=O)NCCC(=O)Oc1ccc2ccc(=O)oc2c1,89.2%

row,SMILES,viability
1,Cc1noc(C)c1COc1ccc(C(=O)Nc2ccccn2)cc1,91.7%
2,COCCn1c(C)cc(C(=O)COC(=O)c2ccc([N+](=O)[O-])o2)c1C,118%
3,Cc1ccc(C)c(-c2nnc(NC(=O)COc3ccccc3)o2)c1,77.5%
4,O=C(Nc1ccccc1F)c1ccc(CSc2ccccc2)o1,89.5%
5,Cc1cc(C)c(C(=O)COC(=O)c2ccc([N+](=O)[O-])o2)cc1C,115%
6,Cc1ccc(C)c(-c2nnc(NC(=O)C3=COCCO3)o2)c1,83%
7,O=C1NN(c2ccccc2)C(=O)/C1=C/c1ccc(Sc2ccc(Cl)cc2)o1,79%
8,COc1ccc(-c2nnn(Cc3ccccc3)n2)cc1,103%
9,NC(=O)c1cccnc1Nc1cccc(F)c1,104%
10,COCCCC1CCN(Cc2nc(-c3ccccc3)no2)CC1,104%
11,CCCCNC(=O)COC(=O)c1cc(Br)ccc1Cl,118%
12,CC1COC(=O)C(NNc2ccc(Cl)c(Cl)c2)=N1 (stereo unspecified),115%
13,S=c1c2c(nc3nc[nH]n13)CCC2,102%
14,O=C(Cc1ccc(Cl)cc1)OCC(=O)c1ccc[nH]1,111%
15,Cc1cccc(OC(=O)c2sc3ncn(C)c(=O)c3c2C)c1,84.2%
16,O=C(c1ccc([N+](=O)[O-])o1)N1CCN(Cc2ccccc2)CC1,78.6%
17,Cc1ccccc1NC(=O)c1nc[nH]c1C(=O)NCc1ccccc1,91.3%
18,O=[N+]([O-])c1ccc(CN2CCN(c3ccc(Cl)cc3)CC2)o1,108%
19,Cc1cccc(CC(=O)NCC2CCCCC2)c1,110%
20,COc1ccc2c(c1)C(=C(C#N)C#N)C(=O)N2CCc1ccccc1,91.1%
21,CSc1nc2ccc(NC(=O)C3CC(=O)N(Cc4ccccc4)C3)cc2s1 (stereo unspecified),107%
22,O=C(CCC1CCCCC1)NCc1cccs1,105%

row,SMILES,viability
1,CCc1ccc(OCC(=O)c2c(O)c3ccccc3oc2=O)cc1,116%
2,CCCn1nnc(NC(=O)COc2ccc(CC)cc2)n1,109%
3,COc1cc(/C=N/Nc2ccc(Cl)c(C(=O)O)c2)ccc1OC(=O)c1cccs1,116%
4,COc1ccc(-c2nc(C=O)cs2)cc1,78%
5,Cc1cc(Br)ccc1OCCCCN1CCC(C)CC1,81%
6,CCOC(=O)COc1ccc2c3c(c(=O)oc2c1C)CCC3,112%
7,CCOC(=O)COc1cc([N+](=O)[O-])cc2cccnc12,115%
8,O=C(NCc1ccco1)c1nc2ccccc2s1,98.7%
9,O=Cc1c(NCc2ccco2)nc2ccccn2c1=O,90.6%
10,O=C(c1nnc(-c2ccc(Cl)cc2)o1)C1CCCC1,106%
11,CC1(c2nnc(Cc3ccccc3)o2)CC(c2ccccc2[N+](=O)[O-])=NO1 (stereo unspecified),96.1%
12,CCCCCCCC(=O)N/N=C/c1ccc([N+](=O)[O-])o1,106%
13,COC(=O)c1cccc(NC(=O)COc2cccc([N+](=O)[O-])c2)c1,109%
14,CCc1nnc(N/N=C/c2ccc(-c3ccc([N+](=O)[O-])cc3)o2)n1N,110%
15,O=C(CCNc1cccc(F)c1)c1cccc([N+](=O)[O-])c1,110%
16,CC1Cc2ccccc2N1C(=O)COC(=O)c1ccc(Cl)nc1 (stereo unspecified),84.6%
17,O=C(COC(=O)c1ccc(Br)o1)NCCCc1ccccc1,117%
18,COC(=O)CCSCc1cn2cc(Cl)ccc2n1,111%
19,CCC1CCc2sc(C(=O)NNC(=O)c3ccncc3)cc2C1 (stereo unspecified),90.1%
20,Cc1ccc(NCCC(=O)c2cccs2)cc1C,109%
21,COc1ccc(N=N/C(=C\O)C(=O)c2cccs2)cc1,95.2%
22,Sc1oc(-c2ccccc2)cc1C=Nc1ccccc1,87.7%

row,SMILES,viability
1,COc1ccc(C2=NOC(COC(=O)c3ccc4ccccc4n3)C2)cc1 (stereo unspecified),95.7%
2,CCOC(=O)COc1ccc(C2CC(C)=NN2c2ccccc2)cc1 (stereo unspecified),99.1%
3,CCCCOc1ccc(NC(=O)CN2CCN(Cc3ccccc3)CC2)cc1,101%
4,O=C(COC(=O)C1CC2C=CC1C2)Nc1ccccc1 (stereo unspecified),95.1%
5,Cc1cc(C)n2[nH]c(=O)c(N=Nc3cccc(C(F)(F)F)c3)c2n1,88.8%
6,CCOC(=O)/C=C1\Nc2ccccc2OC1=O,92.2%
7,Cn1c(SCCOc2cccc(Cl)c2)nnc1-c1ccncc1,96.3%
8,Clc1ccc(OCCCCN2CCc3ccccc3C2)cc1,92%
9,O=C(COC(=O)CCc1c[nH]c2ccccc12)Nc1cc([N+](=O)[O-])ccc1Cl,76.8%
10,O=C(CCCSc1nc2ccccc2s1)NCc1ccco1,102%
11,O=C(O)CCCCCN1C(=O)CSC1=S,99.2%
12,COc1ccc(CN=C2NN=C(c3ccc(Cl)cc3)CS2)cc1,79.2%
13,c1ccc(Cn2c(SCCN3CCOCC3)nnc2-c2cccnc2)cc1,99.7%
14,O=C(O)c1ccc(CN2C(=O)CSC2=S)cc1,102%
15,CCOc1ccc(OCC(=O)Nc2nccs2)cc1,91%
16,CCOc1ccc2ccccc2c1/C=N/NC(=O)c1ccncc1,125%
17,COc1ccc(NC(=O)Nc2ccc(O)c3ccccc23)cc1,88.4%
18,O=C(CCSc1ccc(Cl)cc1)Nc1cccnc1,85.8%
19,COc1ccc(C(=O)OCn2nnc3ccccc3c2=O)cc1,97.7%
20,Cc1ccc(C(=O)N/N=C/c2cccc3ccccc23)cn1,82.5%
21,CCOC(=O)C1CCN(CCCSc2ccc(Cl)cc2)CC1,109%
22,C/C(=N\NC(=O)c1cccc(Cl)c1)C1C(=O)c2ccccc2C1=O,73.1%

row,SMILES,viability
1,O=C(CCc1ccccc1)NC1C2CC3CC(C2)CC1C3 (stereo unspecified),75.9%
2,C/C(=N\NC(=O)c1ccncc1)c1cc2ccccc2oc1=O,132%
3,C/C(=N/NC(=O)c1cccc(C)c1)c1c(O)cc(C)oc1=O,93%
4,Cc1ccccc1C(=O)NN1CC(C(=O)OCc2ccc(Cl)c(Cl)c2)CC1=O (stereo unspecified),107%
5,CSc1ccccc1C(=O)NCc1ccc(S(N)(=O)=O)cc1,119%
6,O=C(COc1ccc(Cl)cc1)OCC(=O)N1CCCc2ccccc21,103%
7,CNC(=O)c1[nH]cnc1C(=O)Nc1ccc(Cl)cc1,113%
8,O=C(Nc1cccnc1)c1cc(Cl)ccc1Cl,113%
9,CN1/C(=C\C(=O)COC(=O)C2COc3ccccc3O2)C(C)(C)c2ccccc21 (stereo unspecified),89%
10,CN1/C(=C\C(=O)COC(=O)c2ccc([N+](=O)[O-])o2)C(C)(C)c2ccccc21,112%
11,O=C(NCc1ccc(F)cc1)c1cnccn1,92.3%
12,O=C(OCc1ccc(Cl)c(Cl)c1)c1ccccn1,103%
13,CC(C)c1ccc(OCC(=O)NNC(=O)c2cnccn2)cc1,122%
14,NNC(=O)CNC(=O)C12CC3CC(CC(C3)C1)C2,96.7%
15,O=C(OCC(=O)C12CC3CC(CC(C3)C1)C2)c1ccccn1,102%
16,O=C(Oc1cccnc1)c1ccc(Cl)c(Cl)c1,103%
17,Nc1c(C(=O)NC2CCCCC2)nsc1C(=O)OCC(=O)NC1CCCCC1,77.8%
18,COC(=O)COc1ccc(S(=O)(=O)NCc2ccc3c(c2)OCO3)cc1,125%
19,COC(=O)CCCC(=O)N1CCCC(C(=O)c2ccc(-c3ccccc3)cc2)C1 (stereo unspecified),111%
20,N#Cc1ccc(CSc2nnc(-c3cccnc3)o2)cc1,95.3%
21,O=C(COC(=O)CCC(=O)c1ccc(F)cc1)Nc1ccccc1,116%
